# Screening results from PubChem.
# ADAM10 inh – inhibitors of human ADAM10; inhibition, % at 7 µM; recombinant ADAM10, EDANS/DABCYL FRET peptide cleavage, 3 h; O14672; 370,000 compounds, 0.62% hits;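 active means inhibition above a per-campaign cutoff equal to the mean of compounds falling between control-based bounds plus 3 SD, cut at about 20% in these data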;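 further: 0% = DMSO wells while the 100% control is not disclosed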
# ADAM17 inh – inhibits human ADAM17; recombinant ADAM17, EDANS/DABCYL FRET peptide cleavage; inhibition, % at 6.95 µM; 370,000 compounds, 0.83% hits; AID 720648;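 active means inhibition above the mean of compounds lying between control limits plus 3 SD, set per campaign, cut at about 8.5% in these data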;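 further: 0% = DMSO-only wells as the low control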
# PLC-gamma1 inh – PLC-gamma1 (human) inhibition, primary screen. P19174. purified PLC-gamma1, fluorogenic substrate, fluorescence. inhibition, % at 12.2 µM. 370,000 compounds, 0.84% hits; in the data active means inhibition above about 9.5%
# proKLK7 act – proKLK7 (human) activation, primary screen. AID 652039. 370,000 compounds, 0.9% hits. P49862. activation, % at 7 µM. purified proKLK7, EDANS-DABCYL substrate fluorescence; 100% is mature enzyme control, 0% vehicle;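 active means activation above the mean of all tested compounds plus 3 SD, computed per campaign excluding outliers beyond control limits, cut at about 13% in these data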
# HGIII-sPLA2 inh – Blocks human group III sPLA2 activity; AID 743126; 370,000 compounds, 0.56% hits; Q9NZ20; inhibition, % at 12.2 µM; QFRET BODIPY PC-A2 liposome hydrolysis, fluorescence;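 active means inhibition above mean plus 3 SD of compounds lying within the high and low control bounds, cut at about 19% in these data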;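 further: 0% = median of test compound wells and 100% = no enzyme DMSO wells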
# Target sequence (Q9NZ20 whole entry, looked up): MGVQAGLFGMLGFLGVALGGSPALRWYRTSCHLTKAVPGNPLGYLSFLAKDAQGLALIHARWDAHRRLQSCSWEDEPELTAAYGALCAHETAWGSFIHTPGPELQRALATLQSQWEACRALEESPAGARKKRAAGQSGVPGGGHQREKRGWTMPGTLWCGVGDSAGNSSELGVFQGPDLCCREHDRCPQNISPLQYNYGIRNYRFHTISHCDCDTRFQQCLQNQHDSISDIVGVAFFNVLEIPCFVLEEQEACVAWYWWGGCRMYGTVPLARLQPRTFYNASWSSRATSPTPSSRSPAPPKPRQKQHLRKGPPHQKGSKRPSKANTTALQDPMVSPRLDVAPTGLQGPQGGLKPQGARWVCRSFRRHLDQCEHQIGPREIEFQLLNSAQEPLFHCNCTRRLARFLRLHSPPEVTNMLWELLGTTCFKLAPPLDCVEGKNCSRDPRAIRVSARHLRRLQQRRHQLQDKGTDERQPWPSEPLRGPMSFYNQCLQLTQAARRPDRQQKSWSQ
# PLCb3 inh – PLC-beta3 (human) inhibition, primary screen; 370,000 compounds, 0.18% hits; AID 720704; Q01970; Purified PLC-beta3, fluorogenic substrate, fluorescence; inhibition, % at 12.2 µM;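 further: 0% = median of compound wells on plate and 100% = full blocker control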
# ADAM10 counter – ADAM10 inhibition, counter-screen for ADAM17 exosite hits; inhibition, % at 6.95 µM; 2,900 compounds, 47% hits; recombinant ADAM10, EDANS/DABCYL FRET peptide cleavage, 3 h; shares compounds with ADAM17 inh;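 active means mean inhibition over the triplicate runs exceeds the activity threshold set in the earlier primary screen, cut at about 20% in these data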;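 further: 0% = DMSO wells and 100% = marimastat wells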
# ADAM17 confirm – confirmation of inhibitors of human ADAM17; shares compounds with ADAM17 inh; recombinant ADAM17, EDANS/DABCYL QFRET peptide cleavage; inhibition, % at 6.95 µM; 2,900 compounds, 65% hits; AID 743257;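 active means mean inhibition across replicates above the hit cutoff set in the primary screen, cut at about 8.5% in these data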;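 further: 0% = DMSO wells and 100% = marimastat wells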
# PLCg1 ctr – counter-screen for PLC-beta3 inhibitors: inhibitors of human PLC-gamma1; purified PLC-gamma1, fluorogenic substrate, fluorescence; shares compounds with PLC-gamma1 inh; 3,300 compounds, 3.1% hits; inhibition, % at 12.3 µM; AID 743258; in the data active means inhibition above about 9.5%
# PLCb3 confirm – human PLC-beta3 inhibition, confirmation; shares compounds with PLC-gamma1 inh; purified PLC-beta3, fluorogenic substrate fluorescence; inhibition, % at 12.3 µM; 3,300 compounds, 1% hits; AID 743261
# * hit, by the source's call; . = no result given. In the library only some 3.4% were active in any assay of this set; here they are far more common. Unless noted, no stated cut-off is given here; in the data, active means inhibition above about 11%; inactive means the rest.
SMILES,ADAM10 inh,ADAM17 inh,PLC-gamma1 inh,proKLK7 act,HGIII-sPLA2 inh,PLCb3 inh,ADAM10 counter,ADAM17 confirm,others
O=C(CSCc1ccccc1Cl)N1CCN(c2ccccn2)CC1,-14,-8,-3,0,-1,1,.,.,
O=C(c1ccc(C(F)(F)F)cc1)N1CCC(=O)N(C(COCc2ccc(C(F)(F)F)cc2)Cc2ccccc2)CC1 (stereo unspecified),18,8.9*,2,0,-1,4,38*,17*,
Cc1cccc(NS(=O)(=O)c2ccc3c(c2)Cc2cc(S(=O)(=O)Nc4cccc(C)c4C)ccc2-3)c1C,18,11*,10*,0,-14,4,13,10*,PLCg1 ctr=-7;PLCb3 confirm=-2
CC(=O)N(C)c1ccc(N=Nc2ccc3ncccc3c2)cc1,17,9.6*,12*,0,-5,10,1,5,PLCg1 ctr=6;PLCb3 confirm=6
Cc1[nH]c2ccccc2c1/C=C/c1cc[n+](C)cc1,3,9.4*,-96,1,-21,-99,5,4,
CC(=O)Nc1ccc(C2=NN(CC#N)C(=O)SC2)cc1,-1,-3,-1,0,-4,4,.,.,
O=S(=O)(c1cccs1)N1CCC(CO)(Cc2ccc(Cl)cc2)CC1,17,12*,10*,0,-17,0,1,8,PLCg1 ctr=-1;PLCb3 confirm=0
c1ccc(CSc2nnc(SCc3ccccn3)s2)nc1,9,9.0*,11*,0,8,14*,5,9,PLCg1 ctr=-4;PLCb3 confirm=-3
CC1Oc2ccccc2N(CC(=O)Nc2ccc3c(c2)OCCO3)C1=O (stereo unspecified),10,10.0*,11*,-1,0,9,-6,-1,PLCg1 ctr=-4;PLCb3 confirm=1
COc1cccc(NC(=O)c2csc3c2CCCC3)c1,10,13*,9,-1,-19,5,10,9,
Nc1n[nH]c(N)c1N=Nc1ccc(Cl)cc1,17,11*,20*,0,9,14*,2,2,PLCg1 ctr=6;PLCb3 confirm=6
CCN(CC)S(=O)(=O)c1cccc(C(=O)N[C@H](C(=O)OCC(=O)Nc2ccccc2)C(C)C)c1,-4,11*,1,0,-17,3,5,4,
C#CCN(C[C@@H]1[C@@H](OC(=O)NCc2ccccc2F)[C@@H](OC(=O)NCc2ccccc2F)CN(C(=O)OC(C)C)N1C(=O)OC(C)C)S(=O)(=O)c1ccc(C)cc1,15,8,-4,0,-19,5,.,.,
Cc1cc(Cl)ccc1OCC(=O)N1CCCN(C(=O)COc2ccc(Cl)cc2C)CC1,14,9.5*,10*,0,-13,4,26*,14*,PLCg1 ctr=-9;PLCb3 confirm=-4
CC(C)(C)OC(=O)N(Cc1ccccc1)Cc1ccccc1OCc1ccc(NC(=O)C2CCC2)cc1,8,13*,1,0,-5,3,13,11*,
CC1(C)OC2OC(C3COC(=O)O3)C(OC(=O)c3ccccc3)C2O1 (stereo unspecified),-9,-5,4,0,-1,1,.,.,
CC1CCN(S(=O)(=O)c2ccc3c(c2)N(CC(=O)NCCCN2C(C)CCCC2C)C(=O)CO3)CC1 (stereo unspecified),2,14*,11*,0,-3,-6,0,8,PLCg1 ctr=-6;PLCb3 confirm=-2
COc1ccc(NC(=O)CN2CCCC2c2cccs2)cc1S(=O)(=O)N1CCCCC1 (stereo unspecified),18,9.5*,6,0,-16,3,3,1,
CNC(=O)COC(=O)c1ccccc1C(=O)c1ccc(Cl)c([N+](=O)[O-])c1,-1,-1,-1,0,0,1,.,.,
O=S(=O)(/C=C/c1ccccc1)N1CCN(Cc2ccccc2)CC1,-2,2,3,1,-7,1,.,.,
CN(C)c1ccc(CNC(=O)C2(C)Cc3c(-c4ccccc4)ccnc3O2)cc1 (stereo unspecified),-3,0,-1,0,8,1,.,.,
CCC(=O)Nc1ccc2c(c1)N(C(C)=O)c1ccccc1CC2,2,0,-4,0,2,-10,.,.,
CCOC(=O)C1CCN(C(=O)c2cc3cc(Br)ccc3oc2=O)CC1,-2,1,1,-1,2,4,.,.,
COC(=O)c1c(C)n(-c2ccc(OC)cc2)c2ccc(O)cc12,19,12*,-1,-1,-5,5,14,11*,
CCN(Cc1ccccc1)C(c1ccccn1)c1nnnn1C1CCCCC1 (stereo unspecified),4,-2,0,0,6,3,.,.,
SMILES,ADAM10 inh,ADAM17 inh,PLC-gamma1 inh,proKLK7 act,HGIII-sPLA2 inh,PLCb3 inh,ADAM10 counter,ADAM17 confirm,others
Cc1occc1-c1nnc(SCC(=O)Nc2ccccc2)n1CCc1ccccc1,5,0,3,0,-19,2,.,.,
CC(C)C[C@H](NC1(C(=O)NCCc2c[nH]c3ccccc23)CCC1)C(=O)NCCCc1ccccc1,6,8.8*,13*,.,-43,7,11,6,PLCg1 ctr=-7;PLCb3 confirm=-4
O=C(O)C12CC3CC(C1)CC(n1ncc(NCc4ccco4)c(Cl)c1=O)(C3)C2,0,-1,0,0,0,-7,.,.,
O=C(CSc1nc2ccccc2s1)Nn1cnnc1,4,-3,2,0,1,1,.,.,
C[C@H](CO)N1C[C@H](C)[C@@H](CN(C)C)Oc2c(NC(=O)CCC(F)(F)F)cccc2C1=O,1,10.0*,5,0,7,6,-3,2,
CCN(c1cccc(C(F)(F)F)c1)S(=O)(=O)c1ccc2c(c1)CCN2C(C)=O,11,8.7*,14*,0,-6,5,20*,11*,PLCg1 ctr=-9;PLCb3 confirm=-5
O=C(c1ccc(CSc2nc3ccncc3[nH]2)cc1)N1CCN(c2cccc(Cl)c2)CC1,15,9.1*,16*,0,-23,2,28*,15*,PLCg1 ctr=2;PLCb3 confirm=1
C/C(=N\N=C1\NC(=O)CS1)c1cccs1,16,11*,13*,1,10,6,9,7,PLCg1 ctr=2;PLCb3 confirm=3
CC(C)(Oc1ccc(Cl)cc1)C(=O)OCC(=O)Nc1ncc(Cl)cc1Cl,15,9.9*,8,1,-6,12*,0,0,PLCg1 ctr=-1;PLCb3 confirm=1
